One test addresses ERCC8. Nature of the test: pooled miR-30 sensor sort-seq; sequence = guide strand. Particulars: shRNA.
On to TATTTCTTGTCTGTGACCCTGT, for which the sensor-assay potency score (higher = more potent) was 1.1.
Sequence TAATCAAACATCCTGATGCTCT had a sensor-assay potency score (higher = more potent) of -0.532.
The sequence TTCGATTATCTGTACCAACAGT showed a sensor-assay potency score (higher = more potent) of -0.994.
Still for that read-out and setting: then TTTAATTGTGATTTTGTTGTAG, with 0.555; and TCTACTGTCAGCACTTGCTGTT, with 0.468; and TCACACCATCTGAACCACCTGA, with 0.0366.
As to TCTTTCAACATCTCTGTCTTTA, the sensor-assay potency score (higher = more potent) was 0.0508.
TTCTTTCAACATCTCTGTCTTT: the sensor-assay potency score (higher = more potent) is -0.331.
Sequence TTTGACTGAAATACACAGCAGT displayed a sensor-assay potency score (higher = more potent) of 0.0965.
TAAACTATACAGAAGTCTGTTT registered a sensor-assay potency score (higher = more potent) of -0.703.
In turn, TTGACTGAAATACACAGCAGTC displayed a sensor-assay potency score (higher = more potent) of -0.992.
Same read-out and setting: then TTGTTGTAGTCTCATCATCATC, with -1.65.

The target of a further test is ERG. Described as above. Particulars: shRNA.
TAAGACTTCATGCTTCTACATA came in with a sensor-assay potency score (higher = more potent) of -1.33.
Same read-out and setting: then TATTGCTTTAGTTTCATCCCAG, with -0.25; and TAACAAGATGTTGACGTCTGGA, with 0.51.
In turn, TTGAGACAGCCAATCCTGCTGA displayed a sensor-assay potency score (higher = more potent) of 0.276.
Take TGCTTCTACATACACTGTCTTT: the sensor-assay potency score (higher = more potent) was -1.13.
Regarding TCTTGTCATAGTAGTAACGGAG, the sensor-assay potency score (higher = more potent) is -1.01.
TTCTGTAGTAAGACTTCAGTAA: the sensor-assay potency score (higher = more potent) was 0.212.
Same read-out and setting: then TTACATTCCATTTTGATGGTGA, with 0.928; and TAAAATGGCATTATAAACGGTA, with -0.0295; and TACATTTCTTAAGACCACTTTC, with -0.508.
Same read-out and setting: then TGGAAGTCGAACTTGTAGGCGT, with 0.335; and TTTCTAGCATGCATTAACCGTG, with -0.322; and TAAGACTTCAGTAACTCCCTCC, with 0.34.
On to TAAATCTGTGTTTCTAGCATGC, for which the sensor-assay potency score (higher = more potent) was found to be 0.0224.
On the same count and under the same terms, the figure for TTCTCCTCCATGTAGCTGCCGT is -0.46.
With TATTCGTGACATTTTTAGCATC, the sensor-assay potency score (higher = more potent) is -1.17.
The sequence TTCTAGCATGCATTAACCGTGG displayed a sensor-assay potency score (higher = more potent) of -0.659.
Still for that read-out and setting: then TTTCTTTGGCACTTTGTCCTTA, with 0.442; and TTATCGTAGTTCATGTTGGGTT, with -0.512.
The same measure, in the same setting: then TTTTGATTCATGTTCTCCGATA, with -0.485.
Still for that read-out and setting: then TCATCTTGGAAGTCTGTCCATA, with -0.884; and TTCTTTGGCACTTTGTCCTTAA, with -0.383; and TAGCATGCATTAACCGTGGAGA, with -0.638.
As to TTCTTGTCATAGTAGTAACGGA, the sensor-assay potency score (higher = more potent) is -1.05.

In the next test the target is ERICH1. The test is described as above. Particulars: shRNA.
TTTTTTGTTAAAGAGGAGCTGT gave a sensor-assay potency score (higher = more potent) of 0.195.
The same measure, in the same setting: then AATTGTATCATCTTCCTCGCTG, with 0.524.
Still for that read-out and setting: the figure for TTATTTTTGCTTATTGTGGTGC is 0.19; for TTAACTTAACAGAATGTCCATT it is -0.597.

The record behind these values is the OligoGym collection.
Note: reference of the scale not given here.
